Experimental data from paper PMC5540273 (PLoS ONE, 2017).

Tested on: MERTK
Conditions: concentration: 1 μM, replicates: in singlicate; n = 1
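Further: KINOMEscan kinase panel screen.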

Row | SMILES | %Inh
1 | O=C(Nc1cccc(-c2nn3ncccc3c2-c2ccnc(Nc3cccc(C(F)(F)F)c3)n2)c1)c1c(F)cccc1F [GSK299495] | 51%
2 | O=C(c1ccc(-c2cc(-c3c[nH]nc3-c3ccccn3)ccn2)cc1)N1CCOCC1 [GW812171] | 12%
3 | Cc1cccc(Cn2ccn3c(=O)cc(N4CCOCC4)nc23)c1 [GSK2297542] | 24%
4 | NS(=O)(=O)c1cccc(-c2ccc3ncc(N4CCOCC4)nc3c2)c1 [GSK1535721] | 9%
5 | CCc1ccnc(/C=C/c2n[nH]c3cc(Sc4ccccc4C(=O)NC)ccc23)c1 | 0%
6 | O=c1cc(N2CCOCC2)nc2n(Cc3cccc(C(F)(F)F)c3)ccn12 [GSK2297543] | 0%
7 | COC(=O)Nc1nc2cc(Oc3ccc(NC(=O)Nc4cc(F)ccc4F)cc3)ccc2[nH]1.Cl [GW701424] | 90.8%
8 | NS(=O)(=O)CCc1cccc(Nc2nccc(-c3c(-c4cccc(NC(=O)c5c(F)cccc5F)c4)nn4ccccc34)n2)c1 [GSK336735] | 87%
9 | O=C(NCCNc1ccnc(Nc2ccc(F)cc2)n1)c1cc2ccccc2s1 [GSK1379874] | 0%
10 | CC(C)(C)n1cnc2c(N)ncnc21 [SKF-97359] | 0%
11 | COc1cc2c(cc1OC[C@@H](O)CO)ncc1c3ccc(C#N)cc3[nH]c21 | 0%
12 | O=C(NCCNc1ccnc(Nc2ccc(F)cc2)n1)Nc1ccccc1F [GSK1379880] | 7%
13 | Fc1ccc(-c2ncn(CCCN3CCOCC3)c2-c2ccccn2)cc1 [SB-211742] | 0%
14 | O=C(Nc1n[nH]c2cc(-c3cccc(F)c3)ccc12)C1CC1 [SB-735464] | 23%
15 | Cc1nnc(-c2ccc(C)c(-c3ccc(C(=O)Nc4ccc(NS(C)(=O)=O)cc4)cc3)c2)o1 [GW702865] | 0%
16 | CNc1ncnc2[nH]ncc12 [SKF-18355] | 0%
17 | Cc1cccc(-c2nc(-c3ccc(S(C)(=O)=O)cc3)sc2-c2ccncc2)c1 | 12%

Row | SMILES | %Inh
18 | Nc1nc(-c2ccc3c(N)n[nH]c3c2)cc(N2CCCC2)n1 [GSK2227430] | 8%
19 | Fc1ccc(-c2ncn(CCCN3CCOCC3)c2-c2cccnc2)cc1 [SB-211743] | 4%
20 | [2H]C([2H])(c1cccc(C(F)(F)F)c1C)n1ccn2c(=O)nc(N3CCOCC3)cc12 [GSK2336394] | 0%
21 | c1ccc(-c2cc(-c3c[nH]nc3-c3ccccn3)ccn2)cc1 [GW576604] | 0%
22 | CCc1nc(-c2cccc(C)c2)c(-c2ccnc(NCc3ccccc3)c2)s1 | 0%
23 | Cn1ccc2ncnc(Oc3ccc(NC(=O)Nc4ccncc4)c(Cl)c3)c21 | 0%
24 | COCCNC(=O)c1ccc(-c2cc(C(=O)NC3CC3)cc(F)c2C)cc1 [GW868318] | 0%
25 | O=C1NC(=O)C(N2CCc3ccccc32)=C1c1cccc(Cl)c1 [SB-408010] | 0%
26 | CN(C1=C(c2ccccc2)C(=O)NC1=O)c1ccccc1 [SB-334860] | 0%
27 | NCC(NC(=O)c1cc(-c2cn[nH]c2)c(-c2ccnc3[nH]ccc23)s1)c1ccccc1.O=C(O)C(F)(F)F.O=C(O)C(F)(F)F (centres unmarked) [GSK1325775] | 0%
28 | COc1ccc(Nc2nccc(N3CCC(NC(=O)Nc4cccc(C(C)=O)c4)C3)n2)cc1 (centres unmarked) [GSK1379731] | 35%
29 | Cn1cc(-c2ccc3c(c2)CCN3C(=O)Cc2ccccc2Cl)c2c(N)ncnc21 [GSK2608885] | 93.2%
30 | O=c1cc(N2CCOCC2)nc2n(Cc3cccc(F)c3)ccn12 [GSK2297430] | 16%
31 | CN(C(=O)c1ccc(-c2cc(-c3c[nH]nc3-c3ccccn3)ccn2)cc1)C1CCOCC1 [GW810083] | 0%
32 | CC(=O)Nc1ccc(COc2ccc(Nc3ccnc4cc(-c5ccccn5)ccc34)cc2)cc1.Cl [GW440148] | 11%
33 | NS(=O)(=O)c1cccc(-c2ccc3nccc(-c4cccc(S(N)(=O)=O)c4)c3c2)c1 [GW867253] | 14%
34 | N#Cc1c(N2CCOCC2)sc(-c2ccn[nH]2)c1-c1ccc(Cl)cc1 | 0%

Tested on: MET
Conditions: concentration: 1 μM, replicates: in singlicate; n = 1

Row | SMILES | %Inh
35 | O=C(Nc1cccc(-c2nn3ncccc3c2-c2ccnc(Nc3cccc(C(F)(F)F)c3)n2)c1)c1c(F)cccc1F [GSK299495] | 0%
36 | O=C(c1ccc(-c2cc(-c3c[nH]nc3-c3ccccn3)ccn2)cc1)N1CCOCC1 [GW812171] | 0%
37 | Cc1cccc(Cn2ccn3c(=O)cc(N4CCOCC4)nc23)c1 [GSK2297542] | 23%
38 | NS(=O)(=O)c1cccc(-c2ccc3ncc(N4CCOCC4)nc3c2)c1 [GSK1535721] | 0%
39 | CCc1ccnc(/C=C/c2n[nH]c3cc(Sc4ccccc4C(=O)NC)ccc23)c1 | 0%
40 | O=c1cc(N2CCOCC2)nc2n(Cc3cccc(C(F)(F)F)c3)ccn12 [GSK2297543] | 0%
41 | COC(=O)Nc1nc2cc(Oc3ccc(NC(=O)Nc4cc(F)ccc4F)cc3)ccc2[nH]1.Cl [GW701424] | 40%
42 | NS(=O)(=O)CCc1cccc(Nc2nccc(-c3c(-c4cccc(NC(=O)c5c(F)cccc5F)c4)nn4ccccc34)n2)c1 [GSK336735] | 83%
43 | O=C(NCCNc1ccnc(Nc2ccc(F)cc2)n1)c1cc2ccccc2s1 [GSK1379874] | 0%
44 | CC(C)(C)n1cnc2c(N)ncnc21 [SKF-97359] | 0%
45 | COc1cc2c(cc1OC[C@@H](O)CO)ncc1c3ccc(C#N)cc3[nH]c21 | 0%
46 | O=C(NCCNc1ccnc(Nc2ccc(F)cc2)n1)Nc1ccccc1F [GSK1379880] | 0%
47 | Fc1ccc(-c2ncn(CCCN3CCOCC3)c2-c2ccccn2)cc1 [SB-211742] | 13%
48 | O=C(Nc1n[nH]c2cc(-c3cccc(F)c3)ccc12)C1CC1 [SB-735464] | 0%
49 | Cc1nnc(-c2ccc(C)c(-c3ccc(C(=O)Nc4ccc(NS(C)(=O)=O)cc4)cc3)c2)o1 [GW702865] | 12%
50 | CNc1ncnc2[nH]ncc12 [SKF-18355] | 0%
51 | Cc1cccc(-c2nc(-c3ccc(S(C)(=O)=O)cc3)sc2-c2ccncc2)c1 | 10%

Row | SMILES | %Inh
52 | Nc1nc(-c2ccc3c(N)n[nH]c3c2)cc(N2CCCC2)n1 [GSK2227430] | 0%
53 | Fc1ccc(-c2ncn(CCCN3CCOCC3)c2-c2cccnc2)cc1 [SB-211743] | 0%
54 | [2H]C([2H])(c1cccc(C(F)(F)F)c1C)n1ccn2c(=O)nc(N3CCOCC3)cc12 [GSK2336394] | 0%
55 | c1ccc(-c2cc(-c3c[nH]nc3-c3ccccn3)ccn2)cc1 [GW576604] | 13%
56 | CCc1nc(-c2cccc(C)c2)c(-c2ccnc(NCc3ccccc3)c2)s1 | 0%
57 | Cn1ccc2ncnc(Oc3ccc(NC(=O)Nc4ccncc4)c(Cl)c3)c21 | 0%
58 | COCCNC(=O)c1ccc(-c2cc(C(=O)NC3CC3)cc(F)c2C)cc1 [GW868318] | 0%
59 | O=C1NC(=O)C(N2CCc3ccccc32)=C1c1cccc(Cl)c1 [SB-408010] | 0%
60 | CN(C1=C(c2ccccc2)C(=O)NC1=O)c1ccccc1 [SB-334860] | 0%
61 | NCC(NC(=O)c1cc(-c2cn[nH]c2)c(-c2ccnc3[nH]ccc23)s1)c1ccccc1.O=C(O)C(F)(F)F.O=C(O)C(F)(F)F (centres unmarked) [GSK1325775] | 0%
62 | COc1ccc(Nc2nccc(N3CCC(NC(=O)Nc4cccc(C(C)=O)c4)C3)n2)cc1 (centres unmarked) [GSK1379731] | 0%
63 | Cn1cc(-c2ccc3c(c2)CCN3C(=O)Cc2ccccc2Cl)c2c(N)ncnc21 [GSK2608885] | 88%
64 | O=c1cc(N2CCOCC2)nc2n(Cc3cccc(F)c3)ccn12 [GSK2297430] | 0%
65 | CN(C(=O)c1ccc(-c2cc(-c3c[nH]nc3-c3ccccn3)ccn2)cc1)C1CCOCC1 [GW810083] | 0%
66 | CC(=O)Nc1ccc(COc2ccc(Nc3ccnc4cc(-c5ccccn5)ccc34)cc2)cc1.Cl [GW440148] | 5%
67 | NS(=O)(=O)c1cccc(-c2ccc3nccc(-c4cccc(S(N)(=O)=O)c4)c3c2)c1 [GW867253] | 0%
68 | N#Cc1c(N2CCOCC2)sc(-c2ccn[nH]2)c1-c1ccc(Cl)cc1 | 0%
